Screens: PubChem BioAssay, National Center for Advancing Translational Sciences (NCATS)
An excerpt weighted towards active compounds, which were near 8.2% of everything screened.
KB-V1 cytotox: kills drug-selected multidrug resistant KB-V1 cells | AID 1347076 | Potency, µM (series often up to 46.1 µM), hits mostly cytotoxic | KB-V1 MDR cells viability, CellTiter-Glo, 72 h | hit rate 3.4% among 400,000; further: on the % scale 0 is the no-effect control and ±100 the full control effect; nearly all actives have a fitted effect of over 60% in size
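In this primary screen, KB-V1 cells overexpressing P-gp are incubated with library compounds (lowest to highest concentration) for 72 h at 37 degrees C before a luminescent ATP viability read.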
ELG1 repair inh: inhibitors of ELG1-dependent DNA repair in HEK293T cells; HEK293T ELG1-luciferase reporter, luminescence, 16 h; DNA damage induced by 5-fluorouridine; Potency, µM (titrated, usually from 46.1 µM), for inactives: at the top dose activity change, negative = inhibition, most hits filed as inhibitors; hit rate 2.3% among 330,000; AID 504467; further: on the % scale 0 is the no-effect control and ±100 the full control effect; nearly all actives have a fitted effect of over 55% in size
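Cells (2,000 per well) received 5-fluorouridine plus test compound or DMSO and were incubated 16 hr at 37 °C, 5% CO2. Luciferase activity was read by luminescence 30 min after ONE-Glo addition; signal suppression marked inhibition of damage-induced ELG1 function.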
MCF10A rereplic: DNA re-replication induction in MCF 10a cells | hit rate 2.9% among 350,000 | Potency, µM (titrated, usually from 46.1 µM), without a hit: at the top dose activity, positive = re-replication, most hits filed as activators | MCF 10A DNA re-replication, Hoechst nuclear intensity, 48 h; further: % of control where 0% means no effect; nearly all actives have a fitted effect of over 50% in size
SW480 rerep: inducers of DNA re-replication in SW480 colon cancer cells; Potency, µM (doses to about 46.1 µM), inactives show at the top dose re-replication activation, hits mostly activators; hit rate 1.8% among 340,000; SW480 DNA re-replication, Hoechst DNA content imaging, 48 h; further: % of control where 0% means no effect; nearly all actives have a fitted effect of over 55% in size
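Image-based DNA-content assay: after two days of treatment, nuclei were labelled with the DNA dye Hoechst and imaged, and hits were compounds raising the count of nuclei showing high fluorescence intensity.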
KB-3-1 cytotox: KB-3-1 parental cell cytotoxicity. hit rate 1.4% among 400,000. Potency, µM (titrated, usually from 46.1 µM), usual class: cytotoxic. KB-3-1 viability, CellTiter-Glo ATP luminescence, 72 h; further: on the % scale 0 is the no-effect control and ±100 the full control effect; nearly all actives have a fitted effect of over 60% in size
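Using CellTiter-Glo luminescence, growth of non-resistant KB-3-1 adenocarcinoma cells is assessed 72 h after pin-tool compound addition at 37 °C. Normalized responses across the concentration series yield fitted curves.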
The depositor's hits bear a star; i = inactive; ? = inconclusive; . = no result shown; ! = not active in a repeat. The call rests on the fitted dose curve; in most records, active means well fitted curve in the direction sought with a large enough effect; inconclusive means small, poorly fitted or top-dose-only effect, or another doubt; inactive means no such curve, though single readings can be large; an effect the other way counts as inactive or inconclusive. Potency means the concentration at half of the fitted maximal effect.

SMILES	KB-V1 cytotox	ELG1 repair inh	MCF10A rereplic	SW480 rerep	KB-3-1 cytotox
Fc1ccc(Nc2nnc(C(F)(F)F)s2)cc1Cl	?	?	-18%	?	?
CCn1nc(NC(=O)c2ccco2)c2cc3cc(C)ccc3nc21	?	-16%	?	18µM*	i
Cc1ccc(-c2noc(CCC(=O)N(C)c3ccccc3C)n2)cc1	13µM*	?	3%	4%	?
CCCCn1nnnc1C(c1cc2ccccc2o1)N1CCN(CC(=O)N2CCCC2)CC1 (centres undefined)	i	.	.	.	i
COc1ccc(N2CCN(C(=O)CC(C)S(=O)(=O)c3ccc4c(c3)NC(=O)CO4)CC2)cc1 (centres undefined)	i	13µM*	1%	1%	i
Cc1occc1C(=O)Nc1ccc2c(c1)OCCO2	13µM*	?	-1%	-2%	i
CCOC(=O)c1c(CSc2ccccc2)n(C)c2cc(Br)c(OC)c(O)c12	i	-11%	3%	-21%	i
COc1ccccc1OCc1ccc(C(=O)Nc2ccccc2)cc1	i	?	1%	-2%	i
COc1ccc(C(=O)Nc2ccc(S(=O)(=O)Nc3nccnc3OC)cc2)cc1	18µM*	?	7%	18%	?
COc1ccc(Nc2nnc(-c3ccc(N4CCOCC4)c([N+](=O)[O-])c3)c3ccccc23)cc1	16µM*	-8%	8%	-7%	i
Cc1cc(C)cc(NC(=O)CSc2nnc(-c3ccccc3Br)o2)c1	?	?	5%	1%	i
Cc1[nH]c(C)c(C(=O)/C=C/c2ccc([N+](=O)[O-])cc2)c1C	i	-14%	12µM*	?	?
CC(C)(C)NC(=O)COC(=O)CNC(=O)C1CCCCC1	i	.	.	.	?
O=C(/C=C/c1ccccc1)c1ccccn1	i	?	18µM*	?	i
c1ccc(-c2csc3ncnc(NCCCN4CCOCC4)c23)cc1	8.2µM*	?	0%	-3%	i
COc1ccc(/C=C2\CCC(C3CCCC3)C2=O)cc1Cn1cccn1 (centres undefined)	23µM*	-21%	54%	29%	i
O=C(Nc1cccnc1)c1ccc(Cl)c(S(=O)(=O)N2CCc3ccccc32)c1	?	13µM*	10%	-3%	i
CCOC(=O)c1[nH]c(C)c(C(=O)Nc2cccc(Cl)c2C)c1C	6.5µM*	-11%	8.2µM*	12µM*	5.8µM*
CCOC(=O)C1C(=O)OC(C)(C)C1C(C)C(=O)c1ccc(C)cc1 (centres undefined)	15µM*	-7%	3%	-5%	i
S=C(NCCc1cccc(Cl)c1)NC1CCCCC1	?	?	1%	?	?
NC(=O)CC(NC(=O)c1ccccc1)c1ccc(N2CCc3ccccc3C2)c([N+](=O)[O-])c1 (centres undefined)	i	-27%	1%	1%	i
CC(C)(C)c1ccc(CN(Cc2ccco2)Cc2nnnn2C2CCCC2)cc1	16µM*	-4%	?	13%	i
CC(C)(C)c1ccc(C(=O)N2CCN(CCNC(=O)C(=O)NCc3ccccc3)CC2)cc1	7.3µM*	-18%	-1%	-3%	i
CCCS(=O)(=O)N1CCCC(C(=O)NCCOC)C1 (centres undefined)	i	.	.	.	i
Cc1noc(C)c1-c1ccc(C(=O)NCc2cccs2)c2occc12	?	.	.	.	i
SMILES	KB-V1 cytotox	ELG1 repair inh	MCF10A rereplic	SW480 rerep	KB-3-1 cytotox
Cc1ccc(-n2ncc(C(=O)NCCN3CCc4ccccc4C3)c2C2CCN(C(=O)OC(C)(C)C)CC2)cc1	i	.	.	.	?
CC(=O)NC(NC(=S)Nc1cccc(Br)c1)C(Cl)(Cl)Cl (centres undefined)	i	?	-9%	3%	i
O=C(COC(=O)Cc1ccc(F)cc1)NCc1ccco1	i	-3%	3%	12µM*	i
CCOc1cc2[nH]c(=S)n(CC3CCCO3)c(=O)c2cc1OCC (centres undefined)	12µM*	?	?	0%	?
O=C1N=C(N2CCC(Cc3ccccc3)CC2)S/C1=C/c1cn[nH]c1-c1ccccc1	23µM*	?	?	0%	i
O=C(Nc1nnc([C@H]2C[C@H](O)[C@@H](CO)O2)s1)Nc1ccc(F)cc1F	i	.	.	.	i
C/C(=N\NC(=O)Cc1ccc(Cl)cc1)c1ccccc1O	?	-1%	5%	15µM*	?
CCCN1CCc2c(sc3nc(SC)n(-c4ccccc4)c(=O)c23)C1	i	?	18µM*	?	i
Cc1cc2oc3c(c(=O)c2cc1C)C(c1cccc(Br)c1)N(Cc1ccco1)C3=O (centres undefined)	i	0.63µM*	10µM*	-19%	i
Cc1ccc(-c2nnc(SCC(=O)N/N=C/c3c(C)nn(-c4ccccc4)c3C)n2-c2ccc(C)cc2)cc1	21µM*	?	-1%	4%	?
O=[N+]([O-])c1ccc2c(c1)C=C/C2=C/c1ccccc1	i	.	.	.	i
CCCn1c(=N)n(CC(=O)c2cccs2)c2ccccc21	i	5%	?	14%	i
CC(OC(=O)CN1C(=O)C2C3C=CC(C4CC34)C2C1=O)C(=O)c1ccccc1 (centres undefined)	i	?	14%	-2%	i
